A selection: hits, their analogues and other compounds. The true share with any hit is near 7.2%.
ERK AVP inh: qHTS Assay for Inhibitors of the ERK Signaling Pathway using a Homogeneous Screening Assay. HEK293-V1b, vasopressin-stimulated pERK AlphaScreen. Potency, µM (series often up to 57.5 µM), actives largely listed as inhibitors. actives 0.99% (n = 72,000). AID 995, 2007; also: nearly all actives have a fitted effect of over 55% in size
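V1b-HEK293 cells; cpd 30 min 37C; 25 nM vasopressin 5 min; lyse 10 min; AlphaScreen beads 5 hr RT. Normalized to DMSO basal and 25 nM vasopressin; AC50 by Hill fit.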
TSHR ag: qHTS Assay for Agonists of the Thyroid Stimulating Hormone Receptor. Potency, µM (series often up to 57.1 µM), hits mostly activators. HEK293-CNG-TSHR cells (CNG channel as cAMP sensor), membrane potential dye, cAMP. actives 0.48% (n = 73,000). Thyrotropin receptor (Homo sapiens), P16473; active = well fitted activation curve with a large enough effect in the main read-out, with a control signal flat, not every such curve was filed as active; inconclusive = small, poorly fitted or top-dose-only effect, or a change in a side signal; inactive = no such curve, though single readings can be large or run the other way; reference of the percent scale not stated here;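 also: the control signal comes from parental cells without the receptor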
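HEK 293 cells stably expressing TSHR and a cAMP-gated CNG channel; parental CNG-only cells as counterscreen. Cells preloaded 60 min with membrane potential dye plus 100 uM RO 20-1724, then compound 30 min; fluorescence read at 590 nm.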
Tau filament bind: qHTS Assay for Tau Filament Binding. Microtubule-associated protein tau (Homo sapiens), P10636. recombinant tau filaments, thioflavin S fluorescence, 15 h; filaments grown with octadecylsulfate alongside compound. Potency, µM (top dose mostly 57.1 µM). actives 2% (n = 71,000). AID 596, 2007;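 also: actives lower thioflavin S fluorescence by blocking filaments or displacing dye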
Target sequence (P10636 whole entry, looked up): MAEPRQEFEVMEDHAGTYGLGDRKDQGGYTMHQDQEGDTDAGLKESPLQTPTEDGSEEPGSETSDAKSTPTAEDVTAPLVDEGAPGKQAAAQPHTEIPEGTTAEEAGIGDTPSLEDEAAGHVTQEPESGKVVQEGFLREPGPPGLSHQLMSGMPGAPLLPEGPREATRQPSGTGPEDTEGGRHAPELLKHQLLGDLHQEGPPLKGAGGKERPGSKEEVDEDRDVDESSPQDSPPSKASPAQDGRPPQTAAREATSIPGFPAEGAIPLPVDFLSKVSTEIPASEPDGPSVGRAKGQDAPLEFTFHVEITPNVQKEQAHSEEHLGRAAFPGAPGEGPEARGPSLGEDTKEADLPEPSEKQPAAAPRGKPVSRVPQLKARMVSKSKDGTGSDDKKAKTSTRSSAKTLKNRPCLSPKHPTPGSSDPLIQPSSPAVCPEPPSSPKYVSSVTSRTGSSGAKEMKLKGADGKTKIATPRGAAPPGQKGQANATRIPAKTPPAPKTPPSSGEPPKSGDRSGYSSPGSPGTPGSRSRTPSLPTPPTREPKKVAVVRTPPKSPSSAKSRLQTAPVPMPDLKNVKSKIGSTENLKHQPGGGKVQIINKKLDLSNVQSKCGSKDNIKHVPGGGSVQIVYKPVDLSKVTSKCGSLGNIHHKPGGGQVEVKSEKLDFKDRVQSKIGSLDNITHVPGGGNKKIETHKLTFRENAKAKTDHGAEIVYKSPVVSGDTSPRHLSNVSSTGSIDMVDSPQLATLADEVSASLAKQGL
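Quantitative HTS: thioflavine S signal from ODS-induced tau filaments, excited at 450 nm, emission 510 nm. Conditions: 1 uM tau, 30 uM ODS, 15 h at 37 C, pH 7.4.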
PK Bst: Pyruvate Kinase. purified pyruvate kinase, luminescence ATP production; ribose 5-phosphate activator present at AC10. Potency, µM. actives 1.2% (n = 51,000); in the data active = potency below about 11 µM; inconclusive = mostly about 12 µM to 25 µM;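 the screen sought inhibitors and activators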
Luciferase inh: qHTS Assay for Inhibitors of Firefly Luciferase; Luciferin 4-monooxygenase (Photinus pyralis), P08659; purified firefly luciferase, luminescence, 8 min; Potency, µM (top dose mostly 57.1 µM), hits mostly inhibitors; actives 2.2% (n = 72,000); AID 411, 2009; also: nearly all actives have a fitted effect of over 40% in size
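Firefly luciferase (PKLight detection mix) with 10 uM ATP in pH 7.2 imidazole buffer (KCl, MgCl2, Tween 20, BSA). Compounds tested across a concentration series (qHTS). Luminescence read after 8 min at ambient temperature.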
HEK293 cAMP ctrl: qHTS Assay for Agonists of the Thyroid Stimulating Hormone Receptor: Activators of Intracellular cAMP Concentrations in Parental HEK 293; Potency, µM (highest dose often 57.1 µM), usual class: activators; parental HEK293 CNG cAMP sensor, membrane potential fluorescence; actives 2.5% (n = 73,000); AID 938, 2007; also: nearly all actives have a fitted effect of over 55% in size
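Counterscreen for endogenous-receptor signalling: CNG-channel HEK 293 cells report cAMP rise by membrane depolarization. After 60 min dye equilibration with 100 uM RO 20-1724, compounds incubated 30 min before bottom-read fluorescence at 590 nm.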
Large screens that a line does not name were inactive; ! = not confirmed by another sample. Unless noted, calls follow the shape of the dose curve; as a rule, active = well fitted curve in the direction sought with a large enough effect; inconclusive = small, poorly fitted or top-dose-only effect, or another doubt; inactive = no such curve, though single readings can be large; an effect the other way counts as inactive or inconclusive.

Cc1cccn2c(=O)c3cc(C(=O)NC4CCCC4)c(=N)n(C4CCCC4)c3nc12	TSHR ag inconclusive, Tau filament bind 0.4µM
Cc1noc(C)c1C(=O)N1CCC2(CCCN(C(=O)NC(C)C)C2)CC1	none (no result: PK Bst)
CCCCCn1c(=NC(=O)c2ccco2)c(C(=O)OCC)cc2c(=O)n3ccccc3nc21	TSHR ag inconclusive, Tau filament bind 5µM
CC1Cc2ccccc2N1Cc1nc2scc(-c3cccs3)c2c(=O)[nH]1 (stereo not given)	Tau filament bind 12.6µM
Clc1ccccc1-c1nc(-n2ccnc2)c2ccccc2n1	none (no result: PK Bst)
CCOC(=O)Nc1ccc2c(c1)N(C(=O)N(CC)CC)c1ccccc1CC2	TSHR ag 3.2µM (no result: PK Bst)
O=C(O)CCC/C=C\C[C@H]1[C@@H](/C=C\[C@@H](O)C2Cc3ccccc3C2)[C@H](F)C[C@H]1O	none (no result: ERK AVP inh, PK Bst)
CSc1nnc2c(n1)OC(c1cccn1C)N(C(C)=O)c1ccccc1-2 (stereo not given)	TSHR ag inconclusive, HEK293 cAMP ctrl 16µM
Cc1cccc(CNc2cc(-c3ccccc3CN(C)C)ncn2)c1	ERK AVP inh inconclusive (no result: PK Bst)
Cc1nn(-c2ccccc2)c2c1/C(=N/O)CC(C)(C)C2	TSHR ag inconclusive, HEK293 cAMP ctrl 25.1µM
O=C(c1ccccc1)c1ccc(N2CCNCC2)cc1	TSHR ag inconclusive, HEK293 cAMP ctrl inconclusive
Cc1nn(-c2ccccc2)c2c1C(c1cccnc1)N1C=C(S(=O)(=O)N3CCCCC3)C=CC1=N2 (stereo not given)	TSHR ag inconclusive, Tau filament bind 15.8µM, HEK293 cAMP ctrl inconclusive
COC(=O)[C@H](Cc1ccccc1)NC(=O)[C@H]1C[C@@H]1[C@H](NC(=O)OCc1ccccc1)c1ccccc1	TSHR ag inconclusive, HEK293 cAMP ctrl 16µM (no result: PK Bst, Luciferase inh)
O=c1cnc2cnc(Nc3ccccc3)nc2n1C[C@H]1CCCO1	none (no result: PK Bst)
CN(C)c1nc(Nc2ccc(Cl)cc2)nc(OCC#N)n1	ERK AVP inh inconclusive, PK Bst 1.7
O=C(CCCN1CCC(O)(c2cccc(C(F)(F)F)c2)CC1)c1ccc(F)cc1	none (no result: PK Bst)
O=C(NC1CCCC1)c1cnn2c(C(F)(F)F)cc(-c3ccco3)nc12	ERK AVP inh inconclusive, TSHR ag inconclusive, Tau filament bind inconclusive, HEK293 cAMP ctrl inconclusive
Cc1nc(N)sc1-c1csc(Nc2ccc(Cl)cn2)n1	Tau filament bind 16µM
N#Cc1cccc(NC(=O)N2CC[C@@]3(CCCNC3)C2)c1	none (no result: PK Bst)
COCCNC(=O)c1cc2c(=O)n3cccc(C)c3nc2n(Cc2ccncc2)c1=N	none
COc1ccc(NC(=O)C2CCCN(S(=O)(=O)c3ccc(C)cc3)C2)cc1OC (stereo not given)	ERK AVP inh inconclusive, PK Bst 5.4
O=C(COC(=O)c1cc(-c2cccs2)nc2ccccc12)NCc1ccco1	ERK AVP inh inconclusive, Tau filament bind 16µM (no result: TSHR ag, PK Bst)
COc1ccc(CNC(=O)C(C#N)c2nc3ccccc3nc2N2CCCC2)cc1 (stereo not given)	none
CCN1C(=O)CC(n2c(C)nc3ccccc32)C1=O (stereo not given)	none
CC(=O)C1=C(C)NC(SCC(=O)c2ccc(Cl)c(Cl)c2)=C(C#N)C1c1ccco1 (stereo not given)	Tau filament bind 1µM (no result: PK Bst)
CC1CC(N(C(=O)c2ccco2)c2ccccc2)c2ccccc2N1 (stereo not given)	TSHR ag 13µM
[O-][n+]1c(CN2CCCCC2)nc2cccc3c2c1-c1ccccc1-3	none (no result: PK Bst)
CC(=O)OC[C@@H]1O[C@@H](O/N=C2/C[C@@H](O)[C@@H](O)[C@@H]3[C@@H]4C(=O)N([C@@H](C)c5ccccc5)C(=O)[C@H]4CC[C@H]23)[C@H](OC(C)=O)[C@H](OC(C)=O)[C@@H]1OC(C)=O	none (no result: Tau filament bind, PK Bst)
c1c2c(cc3sc(N4CCOCC4)nc13)OCCO2	PK Bst 4.4, Luciferase inh 1.6µM
COc1ccccc1N(C(=O)c1snc(C(N)=O)c1N)C(C(=O)NC1CCCC1)c1ccco1 (stereo not given)	TSHR ag inconclusive, HEK293 cAMP ctrl 1µM
O=C(Nc1cccc(F)c1)N1CCC2(CC1)CCN(C(=O)c1cc(C(F)(F)F)cc(C(F)(F)F)c1)CC2	none (no result: PK Bst)
O=C(NC1CC1)c1ccc(-c2nc3ccccc3s2)s1	PK Bst 0.799, Luciferase inh 1.58µM
COc1ccc(C(=O)Nc2ccc(-c3ccc(C)o3)cc2)cc1S(=O)(=O)N1CCOCC1	ERK AVP inh 2µM
COc1ccc(N2CCN(Cc3nc4c(c(=O)n(C)c(=O)n4C)n3Cc3ccccc3C)CC2)cc1	TSHR ag 10µM (no result: ERK AVP inh, PK Bst)
COCCn1c(-c2ccc(Cl)cc2)cnc1SCC(=O)NCc1cccs1	TSHR ag inconclusive, HEK293 cAMP ctrl 10µM
CN(C)C(=O)c1ccc(-c2cc(Nc3ccccc3)ncn2)cc1	none (no result: PK Bst)
CCC(CC)COC(=O)C(C#N)c1nc2ccccc2nc1N1CCN(CC)CC1 (stereo not given)	TSHR ag inconclusive, Tau filament bind 1.3µM (no result: PK Bst)
O=C(CN1CCOCC1)Nc1ccc(-c2nc3ccccc3[nH]2)cc1	Luciferase inh 15.8µM
CCC1CCCCN1C(=O)Cn1c(C(=O)OC)cc2sc(Cl)cc21 (stereo not given)	TSHR ag inconclusive, HEK293 cAMP ctrl 16µM
Nc1nncn1C(=O)c1cccs1	PK Bst 2.47
CCOC(=O)N1CCN(c2cc(NCCC(=O)O)c3c4c(onc24)-c2ccccc2C3=O)CC1	Tau filament bind 13µM, Luciferase inh inconclusive
O=C(CSc1nnc(-c2ccccc2)o1)N1CCc2ccccc2C1	none (no result: TSHR ag)
NC[C@@H]1O[C@H](c2ccccc2)Cc2c1ccc(O)c2O	none (no result: PK Bst)
CC(C)[C@@H](CC(=O)N[C@@H]1CCNC[C@H]1C(=O)N[C@H](CC(=O)N[C@@H](CCC(=O)O)CC(=O)O)Cc1ccccc1)NC(=O)C[C@H](CO)NC(=O)[C@@H]1CCCC[C@H]1N	TSHR ag inconclusive, HEK293 cAMP ctrl inconclusive (no result: ERK AVP inh, PK Bst, Luciferase inh)
CCCCNC(=O)C(C#N)c1nc2ccccc2nc1N1CCN(Cc2ccc3c(c2)OCO3)CC1 (stereo not given)	none (no result: ERK AVP inh, TSHR ag, Tau filament bind, HEK293 cAMP ctrl)
COC(=O)Cc1c(C)nc2nc(-c3ccc(OC)cc3)[nH]n2c1=O	Luciferase inh 13µM (no result: PK Bst)
COc1nc(-c2ccccc2)ccc1-c1noc(-c2cccs2)n1	none
Cn1c(SCC(=O)c2ccc3c(c2)OCO3)nnc1C1COc2ccccc2O1 (stereo not given)	none
Cc1ccc2c(c1)nnn2C1CCN(C(=O)NC23CC4CC(CC(C4)C2)C3)CC1	none
COc1cccc(Cn2c(=O)c(-c3ccccc3)nc3cncnc32)c1	Tau filament bind 20µM (no result: PK Bst)
O=C1OC(O)C(C(Cl)Cl)=C1Cl (stereo not given)	none (no result: PK Bst, Luciferase inh)
COc1cccc(N2CC(O)=C(c3nc4ccccc4c(=O)[nH]3)C2=N)c1	PK Bst 2.9
Clc1cccc(Cl)c1COc1ccccn1	PK Bst 9.84
COCCCn1c(=N)c(C(=O)NCc2ccc3c(c2)OCO3)cc2c(=O)n3ccccc3nc21	TSHR ag inconclusive, Tau filament bind 10µM
O=c1/c(=C\c2ccc3c(c2)OCO3)sc2n1CCCN=2	ERK AVP inh 10µM, PK Bst inconclusive, Luciferase inh 13µM
O=C1OCCC1Sc1nnc(-c2ccc(Br)cc2)o1 (stereo not given)	ERK AVP inh inconclusive, Luciferase inh 16µM (no result: PK Bst)
